For assay [1], the target named is BDNF/NT-3 growth factors receptor (Homo sapiens) (UniProt Q16620). Particulars: at 10 µM.
Assay [2] addresses T1, Tyrosine-protein kinase TXK (Homo sapiens) (UniProt P42681).
T1 sequence (whole entry): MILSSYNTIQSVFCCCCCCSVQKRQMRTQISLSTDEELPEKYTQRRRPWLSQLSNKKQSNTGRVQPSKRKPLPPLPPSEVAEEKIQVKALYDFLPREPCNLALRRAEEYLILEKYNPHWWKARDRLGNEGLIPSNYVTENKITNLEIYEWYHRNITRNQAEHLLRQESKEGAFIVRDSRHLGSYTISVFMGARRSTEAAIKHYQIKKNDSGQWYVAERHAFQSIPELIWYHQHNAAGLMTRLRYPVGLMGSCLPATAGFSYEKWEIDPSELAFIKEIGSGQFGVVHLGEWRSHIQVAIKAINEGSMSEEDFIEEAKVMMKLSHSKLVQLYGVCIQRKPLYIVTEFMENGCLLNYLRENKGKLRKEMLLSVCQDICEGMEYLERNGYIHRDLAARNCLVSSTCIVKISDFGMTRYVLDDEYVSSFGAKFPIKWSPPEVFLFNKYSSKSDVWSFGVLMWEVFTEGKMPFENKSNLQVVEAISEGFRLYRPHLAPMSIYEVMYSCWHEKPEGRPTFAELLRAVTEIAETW
The following applies: at 1 µM.

Assay [3] has as its target T1, Tyrosine-protein kinase TXK (Homo sapiens). Particulars: at 10 µM.
For assay [4], the target named is T2, Serine/threonine-protein kinase ULK2 (Homo sapiens) (UniProt Q8IYT8).
T2 sequence (whole entry): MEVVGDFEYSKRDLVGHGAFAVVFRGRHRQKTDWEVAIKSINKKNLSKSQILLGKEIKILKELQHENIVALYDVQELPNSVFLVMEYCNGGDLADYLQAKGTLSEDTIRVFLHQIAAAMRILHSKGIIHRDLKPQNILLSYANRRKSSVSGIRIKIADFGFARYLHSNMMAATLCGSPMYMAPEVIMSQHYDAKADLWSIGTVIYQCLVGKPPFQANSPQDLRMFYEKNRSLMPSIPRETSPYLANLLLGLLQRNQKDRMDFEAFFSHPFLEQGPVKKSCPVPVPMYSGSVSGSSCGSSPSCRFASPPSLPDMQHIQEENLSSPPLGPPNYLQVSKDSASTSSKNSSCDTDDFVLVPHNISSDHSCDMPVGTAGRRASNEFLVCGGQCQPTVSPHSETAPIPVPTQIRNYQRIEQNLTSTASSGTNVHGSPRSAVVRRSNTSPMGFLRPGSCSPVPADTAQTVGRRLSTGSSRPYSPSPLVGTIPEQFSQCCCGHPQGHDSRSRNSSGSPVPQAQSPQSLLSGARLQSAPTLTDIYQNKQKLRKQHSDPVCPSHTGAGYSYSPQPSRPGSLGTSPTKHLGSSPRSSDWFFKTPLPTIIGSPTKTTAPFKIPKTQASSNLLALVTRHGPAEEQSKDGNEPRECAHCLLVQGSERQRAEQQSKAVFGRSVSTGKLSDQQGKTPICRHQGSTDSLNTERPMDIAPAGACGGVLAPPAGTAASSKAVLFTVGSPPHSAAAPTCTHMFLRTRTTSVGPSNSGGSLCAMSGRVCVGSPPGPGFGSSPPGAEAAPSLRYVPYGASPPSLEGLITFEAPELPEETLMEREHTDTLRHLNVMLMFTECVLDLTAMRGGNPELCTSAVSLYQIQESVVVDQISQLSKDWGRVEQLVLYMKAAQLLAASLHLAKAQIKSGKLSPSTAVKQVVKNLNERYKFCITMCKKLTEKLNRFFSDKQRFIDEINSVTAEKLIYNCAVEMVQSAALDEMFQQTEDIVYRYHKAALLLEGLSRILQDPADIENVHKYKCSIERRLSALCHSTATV
Particulars: at 1 µM.

Assay [5] deals with T2, Serine/threonine-protein kinase ULK2 (Homo sapiens). Particulars: at 10 µM.
Assay [6] deals with T3, Serine/threonine-protein kinase ULK3 (Homo sapiens) (UniProt Q6PHR2).
T3 sequence (whole entry): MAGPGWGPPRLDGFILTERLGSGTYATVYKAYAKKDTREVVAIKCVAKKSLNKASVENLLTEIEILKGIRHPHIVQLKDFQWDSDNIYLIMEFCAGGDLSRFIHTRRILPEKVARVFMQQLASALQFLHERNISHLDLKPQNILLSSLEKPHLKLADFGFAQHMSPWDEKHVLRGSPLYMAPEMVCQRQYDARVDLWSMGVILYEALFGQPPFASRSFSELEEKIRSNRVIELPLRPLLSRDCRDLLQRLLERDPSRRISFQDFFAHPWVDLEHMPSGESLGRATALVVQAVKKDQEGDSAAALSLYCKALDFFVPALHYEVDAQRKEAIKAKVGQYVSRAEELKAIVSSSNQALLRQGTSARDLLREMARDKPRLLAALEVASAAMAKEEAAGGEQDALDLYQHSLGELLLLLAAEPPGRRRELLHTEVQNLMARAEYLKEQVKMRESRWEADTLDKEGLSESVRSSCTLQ
Particulars: at 1 µM.

Assay [7] deals with T3, Serine/threonine-protein kinase ULK3 (Homo sapiens). The following applies: at 10 µM.
For assay [8], the target named is Serine/threonine-protein kinase VRK2 (Homo sapiens) (UniProt Q86Y07). Particulars: at 1 µM.
Assay [9] shares this target. Particulars: at 10 µM.
Assay [10] deals with Serine/threonine-protein kinase WNK2 (Homo sapiens) (UniProt Q9Y3S1). The following applies: at 1 µM.
Assay [11] shares this target. Particulars: at 10 µM.
The target of assay [12] is Serine/threonine-protein kinase WNK3 (Homo sapiens) (UniProt Q9BYP7). The following applies: at 1 µM.
For assay [13] the target is unchanged. Particulars: at 10 µM.
Assay [14] has as its target Tyrosine-protein kinase Yes (Homo sapiens) (UniProt P07947). The following applies: at 1 µM.
For assay [15] the target is unchanged. Particulars: at 10 µM.
Assay [16] concerns the target T4, Tyrosine-protein kinase ZAP-70 (Homo sapiens) (UniProt P43403).
T4 sequence (whole entry): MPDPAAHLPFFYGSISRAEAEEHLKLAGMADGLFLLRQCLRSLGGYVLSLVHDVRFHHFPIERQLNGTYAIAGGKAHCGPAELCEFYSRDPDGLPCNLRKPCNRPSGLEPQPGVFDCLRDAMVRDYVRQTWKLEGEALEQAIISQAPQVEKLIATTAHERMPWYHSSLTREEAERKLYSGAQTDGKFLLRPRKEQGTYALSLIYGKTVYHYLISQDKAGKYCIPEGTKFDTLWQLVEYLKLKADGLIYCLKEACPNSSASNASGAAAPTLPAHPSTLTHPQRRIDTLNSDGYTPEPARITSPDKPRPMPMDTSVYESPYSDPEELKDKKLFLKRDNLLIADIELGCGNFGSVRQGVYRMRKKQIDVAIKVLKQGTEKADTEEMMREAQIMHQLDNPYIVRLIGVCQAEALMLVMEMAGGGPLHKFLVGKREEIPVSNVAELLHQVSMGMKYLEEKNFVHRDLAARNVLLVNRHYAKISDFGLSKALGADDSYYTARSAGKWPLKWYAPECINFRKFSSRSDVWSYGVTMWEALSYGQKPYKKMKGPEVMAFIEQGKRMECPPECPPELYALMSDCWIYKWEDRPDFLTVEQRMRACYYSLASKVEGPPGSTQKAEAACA
The following applies: at 1 µM.

The target in assay [17] is Death-associated protein kinase 3 (Homo sapiens) (UniProt O43293). The following applies: at 1 µM.
For assay [18] the target is unchanged. Particulars: at 10 µM.
The target in assay [19] is RAF proto-oncogene serine/threonine-protein kinase (Homo sapiens) (UniProt P04049). Particulars: at 1 µM.
Assay [20] has the same target. The following applies: at 10 µM.

The term residual activity denotes the signal under treatment as a percentage of the control signal.

Death-associated protein kinase 3 (Homo sapiens), sequence (O43293 whole entry, looked up): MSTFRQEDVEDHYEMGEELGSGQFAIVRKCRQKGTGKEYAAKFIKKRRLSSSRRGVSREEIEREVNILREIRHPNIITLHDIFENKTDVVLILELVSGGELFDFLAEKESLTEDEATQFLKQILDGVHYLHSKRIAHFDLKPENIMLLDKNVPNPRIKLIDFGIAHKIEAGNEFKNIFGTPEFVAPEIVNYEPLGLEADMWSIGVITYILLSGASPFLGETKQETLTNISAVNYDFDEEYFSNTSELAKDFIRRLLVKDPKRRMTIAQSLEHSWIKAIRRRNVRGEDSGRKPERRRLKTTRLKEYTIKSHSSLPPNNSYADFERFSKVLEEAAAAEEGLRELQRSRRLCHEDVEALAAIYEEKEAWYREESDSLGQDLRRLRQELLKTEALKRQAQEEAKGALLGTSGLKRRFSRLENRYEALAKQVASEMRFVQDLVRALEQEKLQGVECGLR
Tyrosine-protein kinase Yes (Homo sapiens), sequence (P07947 2-543 limits assumed): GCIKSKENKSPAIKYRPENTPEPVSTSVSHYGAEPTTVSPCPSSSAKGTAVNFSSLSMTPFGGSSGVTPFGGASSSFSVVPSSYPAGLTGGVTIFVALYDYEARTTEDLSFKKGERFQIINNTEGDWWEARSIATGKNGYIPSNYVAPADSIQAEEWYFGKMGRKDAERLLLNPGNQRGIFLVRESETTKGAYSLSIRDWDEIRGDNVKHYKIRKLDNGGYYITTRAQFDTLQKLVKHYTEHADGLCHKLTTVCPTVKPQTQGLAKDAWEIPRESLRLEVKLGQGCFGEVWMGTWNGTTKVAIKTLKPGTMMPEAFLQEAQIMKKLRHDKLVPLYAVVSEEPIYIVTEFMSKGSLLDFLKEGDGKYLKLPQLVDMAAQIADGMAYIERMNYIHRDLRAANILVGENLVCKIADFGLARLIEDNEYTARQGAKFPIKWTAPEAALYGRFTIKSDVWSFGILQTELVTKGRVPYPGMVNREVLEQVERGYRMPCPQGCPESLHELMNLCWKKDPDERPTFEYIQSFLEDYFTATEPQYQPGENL
Serine/threonine-protein kinase WNK3 (Homo sapiens), sequence (Q9BYP7 whole entry): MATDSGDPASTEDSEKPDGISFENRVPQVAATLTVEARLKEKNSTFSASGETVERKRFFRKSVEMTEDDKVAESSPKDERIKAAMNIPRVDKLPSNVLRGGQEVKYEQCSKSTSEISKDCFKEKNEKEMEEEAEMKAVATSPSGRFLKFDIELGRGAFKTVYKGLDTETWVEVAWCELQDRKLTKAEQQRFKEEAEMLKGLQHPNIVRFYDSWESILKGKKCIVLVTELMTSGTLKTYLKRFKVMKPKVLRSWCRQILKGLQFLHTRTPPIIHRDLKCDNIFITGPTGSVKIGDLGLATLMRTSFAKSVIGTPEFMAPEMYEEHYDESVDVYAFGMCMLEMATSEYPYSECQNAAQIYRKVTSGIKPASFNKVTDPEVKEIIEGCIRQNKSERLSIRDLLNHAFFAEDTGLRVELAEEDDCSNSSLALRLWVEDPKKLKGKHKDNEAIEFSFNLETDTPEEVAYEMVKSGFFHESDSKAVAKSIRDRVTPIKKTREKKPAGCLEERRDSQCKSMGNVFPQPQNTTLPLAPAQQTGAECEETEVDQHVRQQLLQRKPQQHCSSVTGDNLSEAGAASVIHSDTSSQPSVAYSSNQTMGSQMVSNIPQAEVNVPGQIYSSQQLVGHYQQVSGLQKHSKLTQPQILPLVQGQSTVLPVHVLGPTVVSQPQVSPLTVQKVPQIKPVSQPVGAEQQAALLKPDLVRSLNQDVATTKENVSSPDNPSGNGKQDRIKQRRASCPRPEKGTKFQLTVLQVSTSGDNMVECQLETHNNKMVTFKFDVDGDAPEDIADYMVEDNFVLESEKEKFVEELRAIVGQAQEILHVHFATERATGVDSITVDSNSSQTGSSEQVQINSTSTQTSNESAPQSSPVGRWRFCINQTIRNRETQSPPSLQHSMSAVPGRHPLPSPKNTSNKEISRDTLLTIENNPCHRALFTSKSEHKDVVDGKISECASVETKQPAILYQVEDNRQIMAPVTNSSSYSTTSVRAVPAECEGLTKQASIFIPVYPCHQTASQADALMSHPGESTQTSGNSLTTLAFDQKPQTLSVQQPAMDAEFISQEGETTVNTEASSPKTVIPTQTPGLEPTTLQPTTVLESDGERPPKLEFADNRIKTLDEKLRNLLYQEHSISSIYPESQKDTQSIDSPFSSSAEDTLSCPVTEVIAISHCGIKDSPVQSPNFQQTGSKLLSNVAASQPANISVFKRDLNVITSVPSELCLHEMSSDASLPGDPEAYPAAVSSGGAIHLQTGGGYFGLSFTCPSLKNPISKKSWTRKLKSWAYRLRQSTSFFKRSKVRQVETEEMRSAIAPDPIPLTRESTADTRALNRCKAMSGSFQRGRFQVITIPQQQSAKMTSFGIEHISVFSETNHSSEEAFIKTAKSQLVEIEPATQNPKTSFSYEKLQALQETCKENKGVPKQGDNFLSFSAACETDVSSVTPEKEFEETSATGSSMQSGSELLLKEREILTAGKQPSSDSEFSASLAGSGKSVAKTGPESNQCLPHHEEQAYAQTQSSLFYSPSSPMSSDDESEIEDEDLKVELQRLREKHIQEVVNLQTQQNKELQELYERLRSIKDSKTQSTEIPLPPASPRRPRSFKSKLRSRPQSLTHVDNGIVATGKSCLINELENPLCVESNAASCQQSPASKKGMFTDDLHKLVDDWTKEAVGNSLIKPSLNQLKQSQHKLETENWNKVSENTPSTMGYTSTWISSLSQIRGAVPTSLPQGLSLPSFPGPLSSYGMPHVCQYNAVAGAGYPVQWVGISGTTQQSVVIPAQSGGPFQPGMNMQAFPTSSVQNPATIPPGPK
RAF proto-oncogene serine/threonine-protein kinase (Homo sapiens), sequence (P04049 whole entry): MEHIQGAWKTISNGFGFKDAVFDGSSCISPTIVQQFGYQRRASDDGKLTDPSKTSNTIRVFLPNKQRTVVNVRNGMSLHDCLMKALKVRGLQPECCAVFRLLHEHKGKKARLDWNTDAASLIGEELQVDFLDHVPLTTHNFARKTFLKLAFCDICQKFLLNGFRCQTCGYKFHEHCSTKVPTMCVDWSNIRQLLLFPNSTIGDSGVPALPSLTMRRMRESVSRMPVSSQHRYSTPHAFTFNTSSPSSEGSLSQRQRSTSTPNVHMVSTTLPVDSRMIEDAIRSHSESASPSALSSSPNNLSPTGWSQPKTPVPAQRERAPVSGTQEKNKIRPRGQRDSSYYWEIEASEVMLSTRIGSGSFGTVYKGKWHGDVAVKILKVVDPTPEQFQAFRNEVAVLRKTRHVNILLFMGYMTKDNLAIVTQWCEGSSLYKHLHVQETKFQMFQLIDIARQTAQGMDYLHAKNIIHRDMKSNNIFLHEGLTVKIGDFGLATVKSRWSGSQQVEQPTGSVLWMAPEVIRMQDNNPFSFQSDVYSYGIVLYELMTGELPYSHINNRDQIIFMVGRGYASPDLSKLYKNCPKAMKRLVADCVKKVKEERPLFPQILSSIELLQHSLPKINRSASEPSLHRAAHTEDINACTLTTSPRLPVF
BDNF/NT-3 growth factors receptor (Homo sapiens), sequence (Q16620 32-822 limits assumed): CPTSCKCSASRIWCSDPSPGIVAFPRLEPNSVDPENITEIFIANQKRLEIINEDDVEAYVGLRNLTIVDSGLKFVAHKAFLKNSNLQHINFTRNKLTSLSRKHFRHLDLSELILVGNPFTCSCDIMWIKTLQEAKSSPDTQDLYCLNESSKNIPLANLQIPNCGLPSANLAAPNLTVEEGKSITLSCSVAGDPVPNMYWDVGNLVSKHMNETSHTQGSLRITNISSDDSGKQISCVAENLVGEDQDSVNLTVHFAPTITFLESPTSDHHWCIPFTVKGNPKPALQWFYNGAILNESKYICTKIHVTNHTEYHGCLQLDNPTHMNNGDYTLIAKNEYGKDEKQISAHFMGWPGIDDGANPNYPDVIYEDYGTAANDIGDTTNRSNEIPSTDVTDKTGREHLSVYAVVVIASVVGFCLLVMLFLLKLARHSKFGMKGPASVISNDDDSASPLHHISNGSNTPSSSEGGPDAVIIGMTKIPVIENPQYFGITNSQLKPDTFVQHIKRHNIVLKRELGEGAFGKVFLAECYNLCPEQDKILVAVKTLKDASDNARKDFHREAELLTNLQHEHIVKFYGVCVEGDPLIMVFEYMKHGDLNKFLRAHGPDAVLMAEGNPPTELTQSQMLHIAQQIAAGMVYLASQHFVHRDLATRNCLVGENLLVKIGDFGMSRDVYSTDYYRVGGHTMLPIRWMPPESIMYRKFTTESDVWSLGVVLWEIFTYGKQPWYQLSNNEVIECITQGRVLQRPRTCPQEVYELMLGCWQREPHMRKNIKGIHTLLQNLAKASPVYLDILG
Serine/threonine-protein kinase VRK2 (Homo sapiens), sequence (Q86Y07 whole entry): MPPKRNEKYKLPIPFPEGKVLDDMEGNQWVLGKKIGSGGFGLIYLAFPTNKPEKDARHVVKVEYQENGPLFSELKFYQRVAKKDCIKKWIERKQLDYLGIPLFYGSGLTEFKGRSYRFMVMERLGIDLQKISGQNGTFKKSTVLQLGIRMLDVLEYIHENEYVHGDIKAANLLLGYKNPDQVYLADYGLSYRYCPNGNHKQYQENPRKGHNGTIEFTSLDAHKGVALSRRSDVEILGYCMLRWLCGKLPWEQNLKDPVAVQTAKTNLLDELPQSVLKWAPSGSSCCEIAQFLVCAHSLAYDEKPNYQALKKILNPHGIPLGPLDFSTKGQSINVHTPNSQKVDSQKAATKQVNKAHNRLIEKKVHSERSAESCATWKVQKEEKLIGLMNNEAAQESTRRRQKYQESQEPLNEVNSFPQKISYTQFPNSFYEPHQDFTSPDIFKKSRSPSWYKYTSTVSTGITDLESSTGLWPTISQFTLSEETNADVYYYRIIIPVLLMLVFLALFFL

On to `O=C1NC(=O)c2c1c1c3ccccc3[nH]c1c1[nH]c3cc(Br)ccc3c21`, for which the residual activity was 42% in [1]; 89% in [2]; 72% in assay [3]; 108% in assay [4]; 95% in assay [5]; 88% in assay [6]. The residual activity was 86% in [7]; 95% (inactive) in assay [8]; 90% in assay [9]; 96% (inactive) in assay [10]; 85% in [11]; 85% (inactive) in [12]. Further, the residual activity worked out at 82% in assay [13]; 95% in assay [14]; 88% in assay [15]; 95% in assay [16]; 102% in [17]; 91% in [18]. Further, the residual activity in [19] and in assay [20] was 82% in each case.

For the compound `N#C/C(=C(\N)Sc1ccc(N)cc1)c1ccccc1C(F)(F)F`, the residual activity in [1] is 72%; in [2], 74%; in assay [3], 86%; in assay [4], 119%; in [5], 107%; in [6], 95%. The residual activity in assay [7] is 94%; in [8] it was 101% (inactive); in assay [9], 95%; in [10], 101% (inactive); in assay [11], 89%; in assay [12], 93% (inactive). Also, the residual activity is 89% in assay [13]; 107% in [14]; 101% in assay [15]; 100% in assay [16]; 89% in assay [17]; 100% in [18]. Also, the residual activity was 76% in [19] and 66% in [20].

Regarding `COc1cc2ncnc(Nc3ccc(O)c(Br)c3)c2cc1OC`, the residual activity in [1] turned out to be 87%; in [2], 81%; in [3], 46%; in assay [4] it was 89%; in assay [5], 76%; in [6], 91%. The residual activity is 50% in [7]; 83% (inactive) in assay [8]; 56% in assay [9]; 96% (inactive) in [10]; 70% in [11]; 87% (inactive) in assay [12]. The residual activity in [13] was determined as 77%; in assay [14] it was 25%; in [15], 2%; in [16], 144%; in assay [17] it was 83%; in [18], 58%. Further, the residual activity came out at 64% in assay [19] and 38% in assay [20].

Take `O=C1NC(=O)c2cc(Nc3ccc(F)cc3)c(Nc3ccc(F)cc3)cc21`: the residual activity in assay [1] came out at 88%; in [2] it was 79%; in assay [3], 27%; in assay [4], 107%; in [5], 89%; in assay [6], 107%. Further, the residual activity is 81% in assay [7]; 99% (inactive) in [8]; 86% in assay [9]; 82% (inactive) in assay [10]; 34% in [11]; 87% (inactive) in [12]. Also, the residual activity in assay [13] worked out at 46%; in assay [14], 61%; in [15], 10%; in [16], 113%; in assay [17], 104%; in [18], 99%.

With `COc1ccc(C(=O)Nc2sc3c(c2C(N)=O)CCCC3)cc1OC`, the residual activity came out at 71% in assay [1]; 93% in assay [2]; 73% in assay [3]; 102% in assay [4]; 92% in assay [5]; 99% in assay [6]. In addition, the residual activity in [7] is 84%; in assay [8], 107% (inactive); in [9], 85%; in [10], 104% (inactive); in assay [11], 84%; in assay [12], 101% (inactive). Besides, the residual activity came out at 94% in [13]; 106% in assay [14]; 90% in assay [15]; 103% in assay [16]; 76% in assay [17]; 106% in assay [18]. In addition, the residual activity in assay [19] is 87%; in assay [20], 94%.

Take `O=c1cc(-c2cccc3c2Sc2ccccc2S3)oc(N2CCOCC2)c1`: the residual activity in assay [1] was 76%; in assay [2] it was 91%; in assay [3] it was 91%; in assay [4] it was 107%; in [5] it was 101%; in [6], 94%. In addition, the residual activity is 96% in assay [7]; 97% (inactive) in [8]; 97% in [9]; 103% (inactive) in [10]; 78% in assay [11]; 95% (inactive) in assay [12]. The residual activity stood at 87% in assay [13]; 109% in assay [14]; 91% in [15]; 113% in assay [16]; 104% in [17]; 99% in [18]. Also, the figures for the residual activity in [19] and in assay [20] were 96% and 55%, respectively.

For the origin of these results see ChEMBL document CHEMBL2218924, “A broad activity screen in support of a chemogenomic map for kinase signalling research and drug discovery” (Biochem J, 2013).
